In PubChem BioAssay (EPA / NIEHS):
Active and inactive are the calls of the source. The calls were made as follows: active = hit-call score of the fitted dose curve at least 0.9, where 1 is the maximum; inactive = score below 0.9.

Legend:
[1] = read-out: serum amyloid A (SAA), SAA1 (gene 6288); assay: BSK_CASM3C_SAA: BioMAP Diversity Plus: CASM3C Assay for serum amyloid A (SAA) Biomarker Activity (AID 2283049); conditions: primary human coronary artery smooth muscle cells; actives raise or lower the signal;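 also: SAA protein level quantified by ELISA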
[2] = BSK_CASM3C_SRB: Viability Assessment in the BioMAP Diversity Plus: CASM3C Assay (AID 2283050); conditions: primary human coronary artery smooth muscle cells;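 also: total protein by SRB staining as cytotoxicity measure in parallel cultures; cells exposed to compound for 24 h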
[3] = read-out: Thrombomodulin, THBD (gene 7056); assay: BSK_CASM3C_Thrombomodulin: BioMAP Diversity Plus: CASM3C Assay for Thrombomodulin Biomarker Activity (AID 2283051); conditions: primary human coronary artery smooth muscle cells; actives raise or lower the signal;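 also: thrombomodulin protein level measured by ELISA 24 h after dosing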
[4] = read-out: Tissue Factor, F3 (gene 2152); assay: BSK_CASM3C_TissueFactor: BioMAP Diversity Plus: CASM3C Assay for Tissue Factor Biomarker Activity (AID 2283052); conditions: primary human coronary artery smooth muscle cells; actives raise or lower the signal;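 also: cell surface tissue factor protein level read by ELISA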
[5] = read-out: Interferon-gamma inducible Protein 10 (IP10), CXCL10 (gene 3627); assay: BSK_hDFCGF_IP10: BioMAP Diversity Plus: hDFCGF Assay for Interferon-gamma inducible Protein 10 (IP10) Biomarker Activity (AID 2283053); conditions: primary human foreskin fibroblasts; actives raise or lower the signal
Method in brief: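 IP-10 levels, quantified by ELISA, are taken from human foreskin fibroblast cultures 24 h after chemical treatment, with DMSO serving as negative control and baseline for bidirectional analysis.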

[6] = read-out: Urokinase-type plasminogen activator receptor (uPAR), PLAUR (gene 5329); assay: BSK_CASM3C_uPAR: BioMAP Diversity Plus: CASM3C Assay for Urokinase-type plasminogen activator receptor (uPAR) Biomarker Activity (AID 2283054); conditions: primary human coronary artery smooth muscle cells; actives raise or lower the signal;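 also: cell-surface uPAR protein level quantified by ELISA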
[7] = read-out: Vascular cell adhesion molecule 1 (VCAM1), VCAM1 (gene 7412); assay: BSK_CASM3C_VCAM1: BioMAP Diversity Plus: CASM3C Assay for Vascular cell adhesion molecule 1 (VCAM1) Biomarker Activity (AID 2283055); conditions: primary human coronary artery smooth muscle cells; actives raise or lower the signal;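 also: VCAM-1 protein level quantified by ELISA on the cells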
[8] = read-out: Collagen III, COL3A1 (gene 1281); assay: BSK_hDFCGF_CollagenIII: BioMAP Diversity Plus: hDFCGF Assay for Collagen III Biomarker Activity (AID 2283056); conditions: primary human foreskin fibroblasts; actives raise or lower the signal
Method in brief: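 ELISA read-out of collagen III from human skin fibroblast cultures sampled 24 h post-dosing. Values were derived by bidirectional fitting relative to the DMSO vehicle control.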

[9] = read-out: Epidermal growth factor receptor (EGFR), EGFR (gene 1956); assay: BSK_hDFCGF_EGFR: BioMAP Diversity Plus: hDFCGF Assay for Epidermal growth factor receptor (EGFR) Biomarker Activity (AID 2283057); conditions: primary human foreskin fibroblasts; actives raise or lower the signal
Method in brief: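 Measured by ELISA: EGFR levels on primary human foreskin fibroblasts 24 h after chemical treatment, analysed relative to DMSO with bidirectional fitting.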

[10] = read-out: Interleukin-8 (IL8), CXCL8 (gene 3576); assay: BSK_hDFCGF_IL8: BioMAP Diversity Plus: hDFCGF Assay for Interleukin-8 (IL8) Biomarker Activity (AID 2283058); conditions: primary human foreskin fibroblasts; actives raise or lower the signal
Method in brief: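 Cells used are human skin primary fibroblasts. Chemical is added, cultures run 24 h, then IL-8 is quantified by ELISA, and gain or loss versus DMSO control is fitted in both directions.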

Measured: AC50

CCCCN(CCCC)N=O
inactive: all assays above

C=CC(=O)OCC(CC)(COC(=O)C=C)COC(=O)C=C
inactive: [3]
active: [1] 0.624 µM | [2] 2.21 µM | [4] 0.847 µM | [5] 1.71 µM | [6] 1.97 µM | [7] 1.65 µM | [8] 1.03 µM | [9] 1.59 µM | [10] 3.17 µM

c1cc2c3c(cccc3c1)CC2
inactive: all assays above

Cc1ccc([N+](=O)[O-])cc1C
inactive: all assays above

CCCCC(CC)COP(=O)(Oc1ccccc1)Oc1ccccc1 (stereo unspecified)
active: [2] 20 µM | [5] 4.03 µM | [8] 2.39 µM | [10] 11.9 µM
inactive: all other assays above

FC(F)(F)C(F)(C(F)(F)F)C(F)(F)C(F)(F)CC1CO1 (stereo unspecified)
not listed: [9]
inactive: all other assays above

CCOP(=S)(NC(C)C)Oc1ccccc1C(=O)OC(C)C (stereo unspecified)
inactive: all assays above

O=P1(N(CCCl)CCCl)NCCCO1 (stereo unspecified)
not listed: [9]
inactive: all other assays above

CCOP(=S)(S)OCC
inactive: all assays above

Cc1ccc(N)cc1N
not listed: [9]
inactive: all other assays above

ClC(Cl)(Cl)c1ccccc1
inactive: all assays above

CC(Cl)(Cl)C(=O)O
not listed: [9]
inactive: all other assays above

OCC1CO1 (stereo unspecified)
inactive: all assays above

CCOP(=S)(OCC)SCSCC
not listed: [9]
inactive: all other assays above

CCCCCCCc1ccc(O)cc1
inactive: [3] | [4] | [9]
active: [1] 34.4 µM | [2] 39 µM | [5] 22.6 µM | [6] 38 µM | [7] 28.5 µM | [8] 15.5 µM | [10] 35.1 µM

ClC(Cl)c1ccccc1
not listed: [9]
inactive: all other assays above

Cc1c([N+](=O)[O-])cc2c(c1[N+](=O)[O-])C(C)(C)CC2(C)C
active: [3] 7.74 µM | [6] 0.384 µM | [8] 3.32 µM
not listed: [9]
inactive: all other assays above

O=C(O)C1C(C(=O)O)C2(Cl)C(Cl)=C(Cl)C1(Cl)C2(Cl)Cl (stereo unspecified)
not listed: [9]
inactive: all other assays above

CCOc1ccc(C(C)(C)COCc2cccc(Oc3ccccc3)c2)cc1
active: [3] 10.7 µM
not listed: [9]
inactive: all other assays above

Cc1ccc2c(c1N)C(=O)c1ccccc1C2=O
active: [6] 20 µM | [8] 20 µM
not listed: [9]
inactive: all other assays above

O=P(Oc1ccccc1)(Oc1ccccc1)Oc1ccccc1
active: [3] 29.6 µM | [8] 8.45 µM
not listed: [9]
inactive: all other assays above

CCOP(=S)(Oc1ccc([N+](=O)[O-])cc1)c1ccccc1 (stereo unspecified)
active: [3] 12.9 µM | [5] 20 µM | [8] 8.08 µM
not listed: [2] | [9]
inactive: all other assays above

CCOC(=O)c1ccccc1C(=O)OCC
not listed: [9]
inactive: all other assays above

O=C(O)C(Cl)Cl
not listed: [9]
inactive: all other assays above

CCOS(=O)(=O)OCC
not listed: [9]
inactive: all other assays above

OCC(F)(F)OC(F)(F)C(F)(F)OC(F)(F)CO
not listed: [9]
inactive: all other assays above

CCC1(c2ccccc2)C(=O)N=C(O)NC1=O (stereo unspecified)
not listed: [9]
inactive: all other assays above

CCCCN(CCCC)SN(C)C(=O)Oc1cccc2c1OC(C)(C)C2
active: [1] 31.3 µM | [2] 33.7 µM | [3] 29.1 µM | [5] 8.12 µM | [7] 13.4 µM | [8] 5.49 µM | [10] 16.2 µM
inactive: [4] | [6]

CCCN(CCC)c1c([N+](=O)[O-])cc(C(C)C)cc1[N+](=O)[O-]
active: [3] 20 µM | [5] 20 µM | [8] 9.07 µM
not listed: [9]
inactive: all other assays above

CC(C)(C)c1ccccc1OP(=O)(Oc1ccccc1)Oc1ccccc1
active: [2] 5.23 µM | [3] 11.7 µM | [5] 20 µM | [7] 18.7 µM | [8] 2.83 µM
inactive: [1] | [4] | [6] | [10]

Cc1ccc(O)cc1C
not listed: [9]
inactive: all other assays above

CCCCC(CC)COC(=O)c1c(Br)c(Br)c(Br)c(Br)c1C(=O)OCC(CC)CCCC (stereo unspecified)
active: [1] 14.7 µM
not listed: [9]
inactive: all other assays above

O=[N+]([O-])c1ccc(Cl)c(Cl)c1
not listed: [9]
inactive: all other assays above

O=C(O)C=CC(F)(C(F)(F)F)C(F)(F)F
not listed: [9]
inactive: all other assays above

CCOP(=S)(OCC)SCSc1ccc(Cl)cc1
active: [4] 16.5 µM | [5] 8.28 µM | [7] 1.6 µM
not listed: [9]
inactive: all other assays above

CSC(C)(C)C=NO
not listed: [9]
inactive: all other assays above

Nc1cc2c3c(c1)C(c1ccccc1)=N[C@@H](NC(=O)c1cccnc1)C(=O)N3CC2
not listed: [9]
inactive: all other assays above

c1ccc2c(c1)sc1ccccc12
not listed: [9]
inactive: all other assays above

N#Cc1c(-c2ccc(Cl)cc2)[nH]c(C(F)(F)F)c1Br
active: [1] 6.57 µM | [2] 0.865 µM | [4] 0.224 µM | [5] 20 µM | [6] 0.773 µM | [7] 30.1 µM | [8] 0.0161 µM
inactive: [3] | [10]

CC(C)(C)c1ccc(O)cc1
not listed: [9]
inactive: all other assays above

COP(N)(=S)OC
not listed: [9]
inactive: all other assays above

Nc1ccc([N+](=O)[O-])cc1Cl
active: [6] 0.0567 µM
not listed: [9]
inactive: all other assays above

ClC1=C(Cl)C2(Cl)C3C(Cl)C(Cl)CC3C1(Cl)C2(Cl)Cl (stereo unspecified)
inactive: [4] | [6]
active: [1] 20 µM | [2] 33.9 µM | [3] 24.1 µM | [5] 7.58 µM | [7] 25.4 µM | [8] 6.06 µM | [10] 10.8 µM
